Assay [1] can be described thus: liver-stage malaria parasite load reduction – cell-based, known kinase inhibitor set, luminescence, hepatoma host viability (AID 624392).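 Note: infected cells incubated roughly two days before readout.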 Conditions: Plasmodium liver stage in hepatoma cells, luciferase luminescence, concentration not given here; liver cell % of control: measured here: host liver cell viability; parasite % of control: stronger effect = lower value.
Assay [2] is described as follows: altered dexamethasone sensitivity, NF-kB reporter, cell-based, luciferase, IL-1B stimulus (AID 624486).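 For percent of negative control (+Dex): 100% = mean signal of vehicle control wells on the plate.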 Conditions: IL-1B + dexamethasone, luminescence; percent of negative control (+Dex): actives lie on both sides, concentration not given here; z-score: measured here: IL-1B alone, no Dex.
Assay [3] addresses Cellular tumor antigen p53 (Homo sapiens) (UniProt P04637). As to the kind of experiment: GFP-p53 level modulators in HPV16+ cells – imaging, known kinase inhibitor set, EGFP/DsRed ratio (AID 1053116).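 Note: cells exposed to compounds for 24 h at 37 °C before reading.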 As to conditions: GFP-p53 stability, stronger effect = higher value; EGFP object count: measured here: GFP-p53 positive objects count.
A short description of assay [4]: inducers of IRF3 signaling, differentiated THP-1 – cell-based, PMA-stimulated THP-1, luminescence (AID 1053176). Conditions: PMA-differentiated THP-1, IRF3 reporter luminescence; stronger effect = higher value.

SMILES strings stand for the structures. Values joined by “and” are separate entries in the source; they are usually repeats but may differ in a detail not shown here. Identical values can stand only once. Active and inactive are the calls of the source. The rule behind the calls is not given here.

Cellular tumor antigen p53 (Homo sapiens), sequence (P04637 whole entry, looked up): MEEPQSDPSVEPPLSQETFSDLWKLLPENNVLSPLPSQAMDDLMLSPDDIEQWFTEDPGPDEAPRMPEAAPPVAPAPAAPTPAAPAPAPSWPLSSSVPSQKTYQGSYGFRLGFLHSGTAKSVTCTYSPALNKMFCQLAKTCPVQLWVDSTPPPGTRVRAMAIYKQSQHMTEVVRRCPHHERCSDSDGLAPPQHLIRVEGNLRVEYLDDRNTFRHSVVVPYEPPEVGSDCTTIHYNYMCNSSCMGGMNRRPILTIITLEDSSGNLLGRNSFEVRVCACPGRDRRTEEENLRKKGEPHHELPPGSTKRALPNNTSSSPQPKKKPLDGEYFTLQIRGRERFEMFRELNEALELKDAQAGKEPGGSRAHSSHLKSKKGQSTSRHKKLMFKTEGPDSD

Consider `O=c1c(Oc2ccc(F)cc2F)cc2cnc(NC3CCOCC3)nc2n1C1CC1`, for which, in assay [1], the liver cell % of control was 113% and the parasite % of control was 52.9% (inactive). In addition, in assay [2], the percent of negative control (+Dex) was 92.5% (inactive) and the z-score was -0.435. In addition, in assay [3], the EGFP object count is 4 and the EGFP/DsRed ratio is 0.269 (inactive). The fraction signal in assay [4] is -0.0095 (inactive).

For the compound `CC(O)CNc1cc(-c2[nH]c3cccnc3c2-c2ccc(F)cc2)ccn1` (stereo unspecified), in assay [1], the liver cell % of control turned out to be 229% and the parasite % of control is 13.2% (inactive). Further, in assay [2], the percent of negative control (+Dex) is 106% (inactive) and the z-score amounted to 0.42. In assay [3], the EGFP object count was 4 and the EGFP/DsRed ratio was 0.042 (inactive). Besides, the fraction signal in assay [4] was 0.0055 (inactive).

As to `COc1cccc(C2=C(c3cn(C)c4ccccc34)C(=O)NC2=O)c1`, in assay [1], the liver cell % of control worked out at 216% and the parasite % of control was 15.4% (inactive). In assay [2], the percent of negative control (+Dex) is 110% (inactive) and the z-score is -0.735. Also, in assay [3], the EGFP object count is 9.5 and the EGFP/DsRed ratio was 0.204 (inactive). Also, the fraction signal in assay [4] is -0.003 (inactive).

In the case of `CNCC1CCn2c(c(C3=C(c4cn(C)c5ccccc45)C(=O)NC3=O)c3ccccc32)C1` (stereo unspecified), in assay [1], the liver cell % of control was 101% and the parasite % of control is 45.7% (inactive). In assay [2], the percent of negative control (+Dex) is 94.5% (inactive) and the z-score is -0.52. Moreover, in assay [3], the EGFP object count is 1 and the EGFP/DsRed ratio is 0.0128 (inactive). Further, the fraction signal in assay [4] was -0.0115 (inactive).

With `COc1cc(F)c(F)c(F)c1C(=O)c1cnc(NC2CCN(S(C)(=O)=O)CC2)nc1N`, in assay [1], the liver cell % of control is 92.2% and the parasite % of control was 450% (inactive). Moreover, in assay [2], the percent of negative control (+Dex) was 122% (inactive) and the z-score was found to be 0.18. In assay [3], the EGFP object count came out at 3 and the EGFP/DsRed ratio is 0.21 (inactive). The fraction signal in assay [4] is -0.0095 (inactive).

As to `Nc1c(C(=O)c2cccc(C(O)(CO)CO)c2)cnn1-c1ccc(F)cc1`, in assay [1], the liver cell % of control was found to be 95.6% and the parasite % of control was 51.5% (inactive). Further, in assay [2], the percent of negative control (+Dex) is 104% (inactive) and the z-score is 0.905. For the same compound, in assay [3], the EGFP object count came out at 3 and the EGFP/DsRed ratio was 0.0614 (inactive). In assay [4], the fraction signal is 0.0095 (inactive).

Take `CNCC#Cc1c(F)ccc2c1C(=Cc1[nH]ccc1OC)C(=O)N2`: in assay [1], the liver cell % of control was 149% and the parasite % of control was 6.77% (inactive). Moreover, in assay [2], the percent of negative control (+Dex) is 162% (active) and the z-score was 1.97. In addition, in assay [3], the EGFP object count was 39 and the EGFP/DsRed ratio was 0.619 (inactive). Also, in assay [4], the fraction signal was -0.0115 (inactive).

`CCc1c(C)nc2sc3c(N)ncnc3c2c1C`: in assay [1], the liver cell % of control is 221% and the parasite % of control is 5.86% (inactive). Moreover, in assay [2], the percent of negative control (+Dex) was 53.5% (active) and the z-score was -4.42. Besides, in assay [3], the EGFP object count was 3.5 and the EGFP/DsRed ratio was 0.129 (inactive). Moreover, in assay [4], the fraction signal is -0.001 (inactive).

For `O=C1NC(=NCCc2cccs2)SC1=Cc1ccc2ncccc2c1`, in assay [1], the liver cell % of control stood at 118% and the parasite % of control is 40.6% (inactive). In addition, in assay [2], the percent of negative control (+Dex) is 96% (inactive) and the z-score was -0.36. In assay [3], the EGFP object count came out at 4.5 and the EGFP/DsRed ratio was 0.079 (inactive). Moreover, the fraction signal in assay [4] was -0.003 (inactive).

Take `CN=C1NC(=O)C(=Cc2ccc3ncccc3c2)S1`: in assay [1], the liver cell % of control came to 82.2% and the parasite % of control was 65.3% (inactive). In assay [2], the percent of negative control (+Dex) was 98.5% (inactive) and the z-score is -0.23. Besides, in assay [3], the EGFP object count was found to be 2 and the EGFP/DsRed ratio was 0.0435 (inactive). Further, in assay [4], the fraction signal was 0.0015 (inactive).

On to `CC(CS(C)(=O)=O)Nc1ncc2cc(Oc3ccc(F)cc3F)c(=O)n(C)c2n1` (stereo unspecified), for which, in assay [1], the liver cell % of control is 125% and 102%; the parasite % of control is 49.1% (inactive) and 48.7% (inactive). Also, in assay [2], the percent of negative control (+Dex) is 99.5% (inactive) and 101% (inactive); the z-score is 0.115 and 0.87. In assay [3], the EGFP object count is 5.5 and 3.5; the EGFP/DsRed ratio was 0.387 (inactive) and 0.111 (inactive). For the same compound, the fraction signal in assay [4] was -0.005 (inactive) and -0.0115 (inactive).

Regarding `O=C1NC(=NCCc2ccc(Br)cc2)SC1=Cc1ccc2ncccc2c1`, in assay [1], the liver cell % of control came to 140% and the parasite % of control was 66.4% (inactive). In assay [2], the percent of negative control (+Dex) is 99.5% (inactive) and the z-score is -0.18. Besides, in assay [3], the EGFP object count was 3 and the EGFP/DsRed ratio is 0.0813 (inactive). Moreover, the fraction signal in assay [4] was 0.006 (inactive).

Consider `Fc1ccc(-c2c(-c3ccncc3)[nH]c3cccnc23)cc1`, for which, in assay [1], the liver cell % of control came out at 141% and the parasite % of control was 1.58% (active). In assay [2], the percent of negative control (+Dex) was 95% (inactive) and the z-score is 0.075. Moreover, in assay [3], the EGFP object count is 6 and the EGFP/DsRed ratio was 0.15 (inactive). Further, the fraction signal in assay [4] was -0.0095 (inactive).

Take `CC(=O)NC(Cc1ccc(OP(=O)(O)O)cc1)C(=O)NC1CCC(=O)N2CCCC(C(=O)Nc3cccc4ccccc34)N2C1=O` (stereo unspecified): in assay [1], the liver cell % of control worked out at 103% and the parasite % of control was 47% (inactive). In assay [2], the percent of negative control (+Dex) was 104% (inactive) and the z-score was determined as 0.475. In assay [3], the EGFP object count turned out to be 6.5 and the EGFP/DsRed ratio is 0.135 (inactive). Moreover, in assay [4], the fraction signal is -0.007 (inactive).

For the compound `Nc1c(C(=O)c2ccc(CCCN3CCOCC3)cc2)cnn1-c1ccc(F)cc1`, in assay [1], the liver cell % of control is 119% and the parasite % of control is 61% (inactive). Moreover, in assay [2], the percent of negative control (+Dex) was 106% (inactive) and the z-score was 0.435. Also, in assay [3], the EGFP object count is 2 and the EGFP/DsRed ratio was 0.0463 (inactive). Besides, the fraction signal in assay [4] is 0.001 (inactive).

As to `O=C1NC(=O)C(c2c[nH]c3ccccc23)C1c1c[nH]c2ccccc12` (stereo unspecified), in assay [1], the liver cell % of control came to 102% and the parasite % of control is 41.2% (inactive). Also, in assay [2], the percent of negative control (+Dex) was 100% (inactive) and the z-score turned out to be 0.125. In assay [3], the EGFP object count came out at 2.5 and the EGFP/DsRed ratio is 0.0298 (inactive). Moreover, the fraction signal in assay [4] is -0.0005 (inactive).

On to `O=C1Nc2ccc(F)cc2C1=Cc1ccc[nH]1`, for which, in assay [1], the liver cell % of control was 55.9% and the parasite % of control is 14% (inactive). For the same compound, in assay [2], the percent of negative control (+Dex) was 136% (active) and the z-score is 4.44. In assay [3], the EGFP object count came out at 23 and the EGFP/DsRed ratio is 0.607 (inactive). Moreover, in assay [4], the fraction signal was -0.014 (inactive).

As for `Nc1c(C(=O)c2cccc(CCCN3CCOCC3)c2)cnn1-c1ccc(F)cc1`, in assay [1], the liver cell % of control amounted to 97.8% and the parasite % of control was 48.1% (inactive). Moreover, in assay [2], the percent of negative control (+Dex) was 109% (inactive) and the z-score came to 1.09. In assay [3], the EGFP object count worked out at 6 and the EGFP/DsRed ratio is 0.339 (inactive). In addition, the fraction signal in assay [4] is -0.005 (inactive).

Source of the values: PubChem BioAssay.
